Laboratory results from PubChem BioAssay (NCATS).
Results filed as inconclusive are left out. The source made the active and inactive calls. Unless noted, the call rests on the fitted dose curve; in most records, active means well fitted inhibition curve with a large enough effect; inconclusive means small, poorly fitted or top-dose-only effect; inactive means flat fitted curve, though single readings scatter.

Assays:
[1] = tested on: N140; assay: qHTS profiling for inhibitors of Plasmodium falciparum proliferation (AID 504749); further: nearly all actives have a fitted effect of over 60% in size; further: potency means the concentration at half of the fitted maximal effect; conditions: P. falciparum in erythrocytes, SYBR Green DNA, 72 h; series mostly up to 28.7 µM
Procedure, shortened: (§1)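 Three-day growth assay of blood-stage parasites in erythrocytes (0.3% parasitemia, 2.5% hematocrit) at 37 C, 5% CO2, quantified by SYBR Green DNA staining after overnight detergent lysis.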

[2] = tested on: P94_40; assay: as above; conditions: P. falciparum in erythrocytes, SYBR Green DNA, 72 h; series mostly up to 28.7 µM
Procedure, shortened: as §1

[3] = tested on: PAD; assay: as above; conditions: P. falciparum in erythrocytes, SYBR Green DNA, 72 h; series mostly up to 28.7 µM
Procedure, shortened: as §1

[4] = tested on: PC15; assay: as above; conditions: P. falciparum in erythrocytes, SYBR Green DNA, 72 h; series mostly up to 28.7 µM
Procedure, shortened: as §1

[5] = tested on: PC26; assay: as above; conditions: P. falciparum in erythrocytes, SYBR Green DNA, 72 h; series mostly up to 28.7 µM
Procedure, shortened: as §1

[6] = tested on: PC49; assay: as above; conditions: P. falciparum in erythrocytes, SYBR Green DNA, 72 h; series mostly up to 28.7 µM
Procedure, shortened: as §1

[7] = tested on: SC27B; assay: as above; conditions: P. falciparum in erythrocytes, SYBR Green DNA, 72 h; series mostly up to 28.7 µM
Procedure, shortened: as §1

[8] = tested on: TAB109; assay: as above; conditions: P. falciparum in erythrocytes, SYBR Green DNA, 72 h; series mostly up to 28.7 µM
Procedure, shortened: as §1

[9] = tested on: TAB113; assay: as above; conditions: P. falciparum in erythrocytes, SYBR Green DNA, 72 h; series mostly up to 28.7 µM
Procedure, shortened: as §1

[10] = tested on: TAB165; assay: as above; conditions: P. falciparum in erythrocytes, SYBR Green DNA, 72 h; series mostly up to 28.7 µM
Procedure, shortened: as §1

[11] = tested on: W2; assay: as above; conditions: P. falciparum in erythrocytes, SYBR Green DNA, 72 h; series mostly up to 28.7 µM
Procedure, shortened: as §1

[12] = target: Nuclear receptor subfamily 1 group I member 2 (Rattus norvegicus) (UniProt Q9R1A7); assay: qHTS assay for small molecule activators of the rat pregnane X receptor (rPXR) signaling pathway (AID 651751; call rule not given here; further: 0% is about no effect); conditions: rPXR reporter cells, luciferase (One-Glo), 24 h
[13] = qHTS assay for small molecule activators of the human pregnane X receptor (PXR) signaling pathway (AID 720659; call rule not given here; further: 0% is about no effect); conditions: DPX-2 HepG2 CYP3A4-luciferase, 24 h; series mostly up to 92.3 µM
[14] = tested on: P93_24; assay: qHTS profiling for inhibitors of Plasmodium falciparum proliferation (AID 504749); further: nearly all actives have a fitted effect of over 60% in size; further: potency means the concentration at half of the fitted maximal effect; conditions: P. falciparum in erythrocytes, SYBR Green DNA, 72 h; series mostly up to 28.7 µM
Procedure, shortened: as §1

Chain of Nuclear receptor subfamily 1 group I member 2 (Rattus norvegicus) (Q9R1A7 whole entry, looked up): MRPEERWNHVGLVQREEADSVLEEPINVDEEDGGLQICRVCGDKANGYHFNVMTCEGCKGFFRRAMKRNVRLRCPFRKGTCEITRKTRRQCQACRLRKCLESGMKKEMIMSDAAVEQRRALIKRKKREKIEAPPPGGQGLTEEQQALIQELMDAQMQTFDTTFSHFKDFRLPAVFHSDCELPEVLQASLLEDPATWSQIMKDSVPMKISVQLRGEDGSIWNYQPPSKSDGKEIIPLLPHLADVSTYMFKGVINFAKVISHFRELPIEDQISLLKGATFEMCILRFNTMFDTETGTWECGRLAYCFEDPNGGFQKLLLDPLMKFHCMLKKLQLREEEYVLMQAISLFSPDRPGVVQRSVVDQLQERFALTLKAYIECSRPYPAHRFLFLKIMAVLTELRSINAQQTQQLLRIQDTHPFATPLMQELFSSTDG

CC(C)NC[C@H](O)COc1ccc(CC(N)=O)cc1
inactive: Potency [1] | Potency [2] | Potency [3] | Potency [4] | Potency [5] | Potency [6] | Potency [7] | Potency [8] | Potency [9] | Potency [10] | Potency [11]

CC(=O)C(C)=O
inactive: max response [12] -4.56% | outcome [13]

CCCCCCCCCCCCCCSCC(=O)O
inactive: max response [12] 5.54% | outcome [13]

CCCc1c(OCCCOc2ccc(OCC(=O)O)cc2)ccc(C(C)=O)c1O
inactive: max response [12] -1.22%

CCCCCCCCCCCCCCCCCCOC[C@H](COP(=O)([O-])OCC[N+](C)(C)C)OC
inactive: Potency [1] | Potency [14] | Potency [2] | Potency [3] | Potency [4] | Potency [6] | Potency [7] | Potency [8] | Potency [9] | Potency [10] | Potency [11]

CCCCCCCCCCCCCCC[C@H](O)[C@H](N)CO
inactive: Potency [1] | Potency [14] | Potency [2] | Potency [3] | Potency [4] | Potency [5] | Potency [6] | Potency [7] | Potency [8] | Potency [9] | Potency [10] | Potency [11]

CN1C2CCC1CC(OC(c1ccccc1)c1ccccc1)C2 (configuration not stated)
inactive: Potency [1] | Potency [7] | Potency [9]
active: Potency [6] 2 µM | Potency [11] 1.51 µM

c1ccc(C2CN3CCSC3=N2)cc1 (configuration not stated)
active: Potency [1] 3.98 µM | Potency [14] 2.82 µM | Potency [2] 3.55 µM | Potency [3] 7.94 µM | Potency [4] 2.82 µM | Potency [5] 15.1 µM | Potency [7] 10 µM | Potency [8] 4.47 µM | Potency [9] 11.2 µM | Potency [10] 5.01 µM | Potency [11] 1.51 µM

CCCc1c(-c2ccc(O)cc2)nn(-c2ccc(O)cc2)c1-c1ccc(O)cc1
inactive: max response [12] -3.52% | outcome [13]

CC(O)C(O)[C@H]1CNc2nc(N)[nH]c(=O)c2N1 (some centres not stated)
inactive: Potency [1] | Potency [14] | Potency [2] | Potency [3] | Potency [4] | Potency [5] | Potency [6] | Potency [7] | Potency [8] | Potency [9] | Potency [10] | Potency [11]

C/C(=C\c1ccc(C(=O)O)cc1)c1ccc2c(c1)C(C)(C)CCC2(C)C
inactive: max response [12] 1.8%

NC(=O)c1ccccc1
inactive: max response [12] -1.26% | outcome [13]
